This is part of a sample that, as a whole, favours compounds with a hit. Of some 83,000 tested, about 20% had one in any assay.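 Values shown are percent growth following 48 h exposure of cells in 96-well plates to a single concentration of compound; below 10 was considered active.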 The source made the active and inactive calls.
What was measured:
Experiment in all cases: NCI-60 one-dose screen, 48 h (100 = growth as untreated, 0 = no growth, -100 = all killed)
Conditions in all cases: 10 µM unless noted
[1] = system: MOLT-4 leukemia
[2] = system: SR leukemia
[3] = system: RPMI-8226 leukemia
[4] = system: OVCAR-8 ovarian
[5] = system: OVCAR-5 ovarian
[6] = system: OVCAR-4 ovarian
[7] = system: SK-OV-3 ovarian
[8] = system: IGROV1 ovarian
[9] = system: OVCAR-3 ovarian
[10] = system: HS 578T breast

Measured: growth

CC1CCCC(C[N+](C)(C)C)C1=O (stereo unspecified)
inactive: [1] 75.7% | [2] 86.8% | [3] 105% | [4] 108% | [5] 104% | [6] 93.1% | [7] 110% | [8] 92.3% | [9] 121% | [10] 111%

O=C1NC(=O)C(=Cc2ccc(OCCCCC3CCCCC3)c(Cl)c2)C(=O)N1
inactive: [1] 96.5% | [2] 106% | [3] 97.7% | [4] 101% | [5] 98.8% | [6] 105% | [7] 99.9% | [8] 104% | [9] 106% | [10] 105%

CC(=O)O[C@H](C[C@H](C(C)C)N(C)C(=O)[C@@H](NC(=O)[C@H]1CCCCN1C)C(C)C)c1nc(C(=O)NC2CCC(C(=O)O)CC2)cs1 (stereo partly specified)
active: [9] 2.22%
inactive: [1] 30.9% | [2] 22.3% | [3] 23.8% | [4] 59.9% | [5] 85.7% | [6] 72% | [7] 50.9% | [8] 52.9% | [10] 24.2%

O=[N+]([O-])c1cc(I)cc([N+](=O)[O-])c1
inactive: [1] 97.1% | [2] 104% | [3] 101% | [4] 108% | [5] 119% | [6] 79.4% | [7] 125% | [8] 108% | [9] 107% | [10] 122%

CC[C@H](NC(=O)[C@H]1CCCCN1C)C(=O)N(C)[C@H](C[C@@H](OC(C)=O)c1nc(C(=O)N[C@@H](Cc2ccccc2)C[C@H](C)C(=O)O)cs1)C(C)C
active: [2] 6.46% | [4] 9.15% | [9] -6.57%
inactive: [1] 10.2% | [3] 15.5% | [5] 37.5% | [6] 43.5% | [7] 25.8% | [8] 25.3% | [10] 11.4%

O=C(NCCN1CC1)C(=O)NCCN1CC1
inactive: [1] 55.3% | [2] 19% | [3] 98.5% | [4] 69.3% | [5] 104% | [6] 106% | [7] 98% | [8] 78.5% | [9] 99.6% | [10] 107%

CCC[CH2][Sn]([CH2]CCC)([CH2]CCC)[O]c1ccc(Cl)cc1Cl
active: [1] -6.07% | [2] -30.4% | [3] -9.16% | [4] -48.1% | [5] -66.3% | [6] -100% | [7] -97.5% | [8] -66.9% | [9] -100% | [10] -10.3%

NC1CC2CCCCC2CC1(O)c1ccccc1 (stereo unspecified)
inactive: [1] 85.7% | [2] 90.7% | [3] 93.6% | [4] 98.6% | [5] 95.4% | [6] 102% | [7] 107% | [8] 102% | [9] 109% | [10] 102%

COc1ccc(C2=N[C@@H](Cc3ccccc3)C(=O)Nc3ccsc32)cc1
active: [2] 8.97% | [9] 3.83%
inactive: [1] 35.7% | [3] 41.7% | [4] 70.4% | [5] 84.1% | [6] 69.9% | [7] 67.4% | [8] 66% | [10] 65.4%

O=C(c1ccccc1O)c1[nH]c(Cl)c(Cl)c1-n1c(C(=O)c2ccccc2O)cc(Cl)c1Cl
inactive: [5] 18.5% | [6] 14.5% | [8] 23%
active: [1] -1.12% | [2] 8.12% | [3] -30.1% | [4] 8.28% | [7] -5.75% | [10] -16.9%

CC(=O)O[C@H](C[C@H](C(C)C)N(C)C(=O)[C@@H](NC(=O)[C@H]1CCCCN1C)C(C)C)c1nc(C(=O)N[C@@H](Cc2ccccc2)C[C@H](C)C(=O)O)c(C)s1
active: [2] 7.46% | [7] 6.87%
inactive: [1] 20.7% | [3] 25.1% | [4] 20.1% | [5] 31% | [6] 50.6% | [8] 31.1% | [9] 12.5% | [10] 21.1%

CC(=O)O[C@H]1CC[C@]2(C)[C@H]3CC[C@]4(C)[C@@H](OC(C)=O)CC[C@H]4[C@@H]3[C@@H](C)[C@]2(O)C1
inactive: [1] 87.9% | [2] 96.1% | [3] 100% | [4] 115% | [5] 108% | [6] 110% | [7] 117% | [8] 116% | [9] 127% | [10] 110%

CC1(C)C(C(=O)c2cn(CCCCF)c3ccccc23)C1(C)C
inactive: [1] 77.8% | [2] 77.9% | [3] 81.5% | [4] 82% | [5] 103% | [6] 107% | [7] 102% | [8] 114% | [9] 105% | [10] 88.5%

N#CC1C(C#N)C2CCC1C1C2N1c1ccccc1 (stereo unspecified)
inactive: [1] 91.2% | [2] 91.5% | [3] 95.8% | [4] 114% | [5] 92.4% | [6] 106% | [7] 100% | [8] 85.1% | [9] 107% | [10] 112%

CN(C)C(=O)Oc1ccccc1-c1ccccc1
inactive: [1] 89.9% | [2] 103% | [3] 104% | [4] 100% | [5] 109% | [6] 128% | [7] 100% | [8] 113% | [9] 108% | [10] 113%

[Cl][Hg][c]1cc(Br)cc(Br)c1
active: [1] 0.93% | [2] -16.6% | [9] -7.88%
inactive: [3] 23% | [4] 70.4% | [5] 118% | [6] 48.5% | [7] 86.3% | [8] 16.5% | [10] 30.3%

O=C(CN1CCN(C(=O)c2ccco2)CC1)Nc1ccc(Cl)cc1C(=O)c1ccccc1Cl
inactive: [1] 54.2% | [2] 72.7% | [3] 53.6% | [4] 87.1% | [5] 95.9% | [6] 87.5% | [7] 112% | [8] 57.8% | [9] 115% | [10] 78.3%

N#C[Se]CCN1C(=O)c2ccccc2C1=O
inactive: [1] 17.4% | [2] 27.7% | [3] 59.5% | [4] 30.3% | [5] 41.4% | [6] 67.4% | [7] 56.4% | [8] 26.1% | [9] 39.2% | [10] 21.9%

NC(=O)CNc1ccc([As]=[As]c2ccc(NCC(N)=O)cc2)cc1 (stereo unspecified)
active: [8] 8.16% | [9] -41.5%
inactive: [1] 58.8% | [2] 14% | [3] 13.5% | [4] 61.2% | [5] 74.6% | [6] 60.6% | [7] 93.7% | [10] 10.5%

O=C(CCCCCNC1=CC(=O)c2ccccc2C1=O)NCCC[Te]c1ccccc1
inactive: [1] 29.7% | [2] 38.3% | [3] 10.5%
active: [4] 8.94% | [5] -37% | [6] -44.8% | [7] -39.6% | [8] -24% | [9] -43.8% | [10] -9.34%

CCOC(=O)CCN(C)C1=Nc2ccc(Cl)cc2C(c2ccccc2)=[N+]([O-])C1
inactive: [1] 94.1% | [2] 85.8% | [3] 106% | [4] 101% | [5] 109% | [6] 99.4% | [7] 106% | [8] 107% | [9] 110% | [10] 96%

C=CC12CCN(CC1)C(C(O)c1ccnc3ccc(OC)cc13)C2 (stereo unspecified)
inactive: [1] 67.8% | [2] 37.1% | [4] 92.3% | [5] 88.4% | [6] 76.9% | [7] 89.2% | [8] 81.4% | [9] 93.7% | [10] 90.4%
active: [3] 4.37%

C#Cc1ccc2c(c1)C(c1ccccc1)=NCC(=O)N2C
inactive: [1] 39.5% | [2] 38.3% | [3] 64.5% | [4] 63.3% | [5] 85.5% | [6] 90.9% | [7] 31.6% | [10] 56.4%
active: [9] 9.19%

O=C1C2CC=CCC2C(=O)N1SC(Cl)(Cl)Cl (stereo unspecified)
inactive: [1] 36.3% | [2] 41.5% | [3] 33.1% | [4] 102% | [5] 111% | [6] 99.9% | [8] 31.7% | [9] 76.8% | [10] 160%

CCCCCCCCCCCCCC[P+](CCCCCC)(CCCCCC)CCCCCC
inactive: [1] 51.6% | [2] 62.4% | [3] 59.4%
active: [4] -79.9% | [5] -7.29% | [6] -91.8% | [7] -3.34% | [9] -100% | [10] -35.8%
